# Test results as given in PubChem BioAssay AID1851 (National Center for Advancing Translational Sciences (NCATS), 2009).
# In all, about 16,000 compounds went through this assay and about 4,000 (25%) were called active. Roughly 26% stayed inconclusive and do not appear here. The call rests on the fitted dose curve; in most records, active means well fitted curve in the direction sought with a large enough effect; inconclusive means small, poorly fitted or top-dose-only effect, or effect the other way; inactive means no such curve, though single readings can be large or run the other way. A selection follows.
# Target: Cytochrome P450 2C9 (Homo sapiens) (UniProt P11712)
# Assay: Cytochrome panel assay with activity outcomes
# Conditions: recombinant CYP, pro-luciferin dealkylation, luminescence, p450-cyp2c9; series mostly up to 57.1 µM
# On the % scale 0 is the no-effect control and ±100 the full control effect.
# Cytochrome P450 2C9 (Homo sapiens), sequence (P11712 whole entry, looked up): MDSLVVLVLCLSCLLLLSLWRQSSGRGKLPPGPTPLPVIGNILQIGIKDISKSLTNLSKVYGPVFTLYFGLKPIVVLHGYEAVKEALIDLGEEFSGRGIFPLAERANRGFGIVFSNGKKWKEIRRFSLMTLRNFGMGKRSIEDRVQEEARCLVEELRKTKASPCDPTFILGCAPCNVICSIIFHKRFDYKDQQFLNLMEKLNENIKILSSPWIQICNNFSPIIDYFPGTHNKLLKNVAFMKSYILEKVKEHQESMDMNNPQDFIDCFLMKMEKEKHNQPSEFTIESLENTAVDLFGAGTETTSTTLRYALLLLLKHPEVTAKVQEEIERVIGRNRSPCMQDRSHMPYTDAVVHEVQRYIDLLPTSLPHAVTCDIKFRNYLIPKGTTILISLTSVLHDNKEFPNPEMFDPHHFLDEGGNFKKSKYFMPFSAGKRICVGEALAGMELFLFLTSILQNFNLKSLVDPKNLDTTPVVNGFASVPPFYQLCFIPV
Compound,AC50,"activity, negative = inhibition"
CN(C)c1cc(=O)n2c(n1)SCCC2,inactive,–
O=C(CN1CCN(C2CCCCC2)CC1)NCCC1=CCCCC1,inactive,–
Cc1cccc(C)c1NC(=O)C(c1ccccc1)N1CCC1=O (stereo unspecified),inactive,–
C#CCCCO/N=C1/[C@H]2O[C@@H]2[C@@H](O)[C@H]2[C@H]1CCn1c(=O)n([C@@H](CC)c3ccccc3)c(=O)n12,–,4.97% [at 11.4 µM] (inactive)
Cc1ccccc1Oc1ncnc2sccc12,inactive,–
Cc1ccc(N=Nc2c(N)[nH]n3c(=O)c4c(nc23)CCCC4)cc1,10 µM (active),–
CCOc1ccc(NC(=O)C(=O)NCC2CCCN2CC)cc1 (stereo unspecified),inactive,–
CCCCCCc1c(C[C@H](N)C(=O)O)o[nH]c1=O,inactive,–
O=C1N/C(=C\c2ccc(N3CCOCC3)c(F)c2)C(=O)N1Cc1ccccc1,inactive,–
Cc1cc(C)nc(NS(=O)(=O)c2ccc(N)cc2)n1,inactive,–
Cc1cc(C)c(S(=O)(=O)Nc2cccc(C(F)(F)F)c2)c(C)c1,inactive,–
CCOc1ccc(-c2cc(CCCC(=O)Nc3cc(OC)ccc3OC)no2)cc1,2.24 µM (active),–
Cc1cc(C)cc(OCC(=O)NNC(=O)c2cc(C)[nH]n2)c1,28.2 µM (active),–
Cn1c(C[C@@H](O)c2nc3ccccc3n2C)nc2ccccc21,–,5.4% [at 11.4 µM] (inactive)
COc1ccccc1OCCn1cc(C(=O)c2ccco2)c2ccccc21,0.562 µM (active),–
CCC(NC(=O)C1(C)CC1(Br)Br)c1ccc(C)cc1 (stereo unspecified),5.01 µM (active),–
CC(C)=CCC/C(C)=C/CO/N=C1/C[C@@H](O)[C@@H](O)[C@@H]2[C@@H]3C(=O)N(Cc4ccc5c(c4)OCO5)C(=O)[C@H]3CC[C@@H]12,–,-23.6% [at 11.4 µM] (inactive)
Cc1sc2ncn(CC(=O)NCCCC(=O)N3CCN(c4ncccn4)CC3)c(=O)c2c1C,11.2 µM (active),–
Nc1[nH]n2c(=O)cc(-c3ccccc3)nc2c1N=Nc1ccccc1,15.8 µM (active),–
c1ccc2nc(C3=NCCN3)cnc2c1,inactive,–
O=C(CSc1ncccn1)Nc1ccc(S(=O)(=O)N2CCCCC2)cc1,7.94 µM (active),–
CCCNC(=O)CSc1nc(-c2cccs2)cc(C(F)(F)F)n1,2.82 µM (active),–
c1ccc2cc(C3=NCCN3)ncc2c1,inactive,–
CN=C1N[C@H](c2ccccc2)N(c2ccccc2)S1,inactive,–
CC(C)CN1CCCC2(CCN(S(=O)(=O)c3ccccc3)CC2)C1,inactive,–
CC(C)NC[C@H]1CCc2cc(CO)c([N+](=O)[O-])cc2N1,inactive,–

Compound,AC50,"activity, negative = inhibition"
Cc1ccc(S(=O)(=O)NNc2ccccc2)cc1,8.91 µM (active),–
COCCn1c(=O)[nH]c2cc(C(=O)N3CCN(c4ccccc4OC)CC3)ccc2c1=O,7.94 µM (active),–
CCC(=O)NNC(=O)CCC(=O)Nc1ccccc1,inactive,–
C[N+]1(C)C[C@@H](O)C[C@@H]1C(=O)[O-],inactive,–
CN(C)CCCO[C@H]1[C@H]([C@H](O)CO)O[C@H]2OC(C)(C)O[C@@H]21,inactive,–
C/C(CCN1CCCc2nc(C)c(C)cc21)=N\O[C@@H](C)CN1CCCCc2nc(C)c(C)cc21,–,-3.15% [at 11.4 µM] (inactive)
O=C(NC(Cc1ccccc1)C(=O)O)/C(=C\c1ccco1)NC(=O)c1ccc(Br)cc1 (stereo unspecified),15.8 µM (active),–
O=c1cc(N2CCOCC2)oc2c(-c3ccccc3)cccc12,inactive,–
CC(=O)N1CCC2(CC1)CCN(c1ccccn1)CC2,inactive,–
COc1ccc([C@@H]2CNC(=O)C2)cc1OC1CCCC1,inactive,–
O=c1nc2ccccc2c2n1C[C@H](CN1CCN(c3ccccc3)CC1)N2,inactive,–
OCCN1CCN(CCC=C2c3ccccc3Sc3ccc(Cl)cc32)CC1,inactive,–
O=C1COC(c2ccccc2O)=NN1CCCN1CCCC1,–,2.77% [at 11.4 µM] (inactive)
CCCc1ncc(C[n+]2ccccc2C)c(N)n1,inactive,–
O=C(NCc1ccccc1Cl)c1ccc2c(=O)n(CCCN3CCCC3=O)c(=S)[nH]c2c1,8.91 µM (active),–
O=C(NC1CCCCC1)C(c1ccccc1)N1CCOCC1 (stereo unspecified),inactive,–
COc1ccc(Cn2nnnc2C(c2ccccc2Cl)N2CCC(C(N)=O)CC2)cc1 (stereo unspecified),15.8 µM (active),–
COc1ccccc1CN1CC2(CCN(C(=O)c3cnccn3)CC2)C1,inactive,–
c1ccc(-c2ccc(N3CCCC4(CCNCC4)C3)cc2)cc1,25.1 µM (active),–
Nc1ncnc2c1ncn2C1CCCC1,inactive,–
Cc1ccc(N(C(=O)c2csnn2)C(C(=O)NC(C)(C)C)c2cccs2)cc1 (stereo unspecified),inactive,–
Cc1cc(NC(=O)CN2C(=O)NC(C)(c3ccc(OC(F)F)cc3)C2=O)no1 (stereo unspecified),inactive,–
Cc1ccc(-c2nnc(N(C)C(=O)c3cccnc3)s2)cc1,1.41 µM (active),–
Cc1nn(Cc2ccc(Cl)cc2)c(C)c1NC(=O)Cn1nc([N+](=O)[O-])c(Cl)c1C,inactive,–
CCC(C)NS(=O)(=O)c1ccc(OCC(=O)Nc2ccc3c(c2)OCCO3)cc1 (stereo unspecified),3.98 µM (active),–
CO[C@H]1COC(=O)[C@@H](Cc2ccccc2)NC(=O)[C@@H](C)COC(=O)C/C=C\[C@@H]1C,–,15.1% [at 11.4 µM] (inactive)

Compound,AC50,"activity, negative = inhibition"
COc1ccc(/C=C/C(=O)NCc2cn(C)nc2C)cc1COc1ccc(Br)cc1,12.6 µM (active),–
C1COC(NC(C2CC2)C2CC2)=N1,inactive,–
COCCn1c(=O)c(C)nc2cnc(N3CCNCC3)nc21,inactive,–
NC(=NCc1ccc(Cl)c(Cl)c1)NC(=O)c1nc(Cl)c(N)nc1N,inactive,–
O=C(Nc1cccc(C(F)(F)F)c1)N(Cc1ccc(Cl)cc1)CC(O)C(F)(F)F (stereo unspecified),8.91 µM (active),–
CC(C)=CCC/C(C)=C/CO/N=C1/C[C@@H](O)[C@@H](O)[C@@H]2[C@@H]3C(=O)N(C[C@@H]4CCCO4)C(=O)[C@H]3CC[C@H]12,–,4.47% [at 11.4 µM] (inactive)
CCCC[C@@H]1C[C@H]1C(NC(=O)c1cccnc1)c1ccc(Cl)cc1 (stereo partly specified),12.6 µM (active),–
C#CC[N+](CC)(CC)CC#Cc1cccc(Cl)c1,inactive,–
COc1ccc(N(CC(=O)O)N=O)cc1,–,-1.12% [at 11.4 µM] (inactive)
C#CCn1c(S(=O)(=O)Cc2ccc(OC)cc2)nc(-c2ccccc2)c1-c1ccccc1,2.82 µM (active),–
COc1ccc2c(Cl)c(C(=O)NCCCn3ccnc3)sc2c1Cl,0.891 µM (active),–
CCc1ccc(OCC(=O)OC2CCS(=O)(=O)C2)cc1 (stereo unspecified),inactive,–
Cc1ccccc1C(=O)NNC(=O)c1ccoc1C,inactive,–
Cc1nc2cnc(Oc3ccccc3)nc2n(Cc2cccs2)c1=O,25.1 µM (active),–
O=c1c(-c2ccccc2)nc2cncnc2n1C1CC1,inactive,–
Cc1ccccc1-c1nc(N(C)Cc2ccco2)c2ccccc2n1,–,-11% [at 2.29 µM] (inactive)
CSc1nncn1/N=C/c1ccc2c(c1)OCO2,inactive,–
CC1(C)[C@@H]2CC[C@]1(C)[C@@H](OC(=O)CSC#N)C2,–,-16.1% [at 11.4 µM] (inactive)
Cc1cccc([C@@H]2CN(C)CCc3c2cc(O)c(O)c3Cl)c1,inactive,–
O=C(CSc1ccccn1)Nc1nc2ccc(Br)cc2s1,7.08 µM (active),–
Cn1cccc1C(=O)N1CCC[C@@]2(CCN(Cc3ccc(C#N)cc3)C2)C1,inactive,–
CN(C)CCn1c(C(=O)O)cc2ccccc21,inactive,–
NC(=O)C[C@H](N)C(N)=O,–,-1.03% [at 11.4 µM] (inactive)
O=C(O)C1=CC(=C(c2ccc(O)c(C(=O)O)c2)c2ccc(O)c(C(=O)O)c2)C=CC1=O,15.8 µM (active),–
O=C(O)COc1ccc(OCCNC[C@@H](O)COc2ccccc2)cc1,inactive,–
N#Cc1ccc(CN2CCCC3(CCN(S(=O)(=O)c4ccccc4)CC3)C2)cc1,12.6 µM (active),–

Compound,AC50,"activity, negative = inhibition"
O=C(C1CCN(S(=O)(=O)c2cccc3nsnc23)CC1)N1CCc2ccccc21,10 µM (active),–
CC(C)NC[C@@H](O)c1ccc(O)c2ncccc12,–,11% [at 11.4 µM] (inactive)
COc1ccc(/C=C(/C#N)C(=O)Nc2cc(C)ccc2C)cc1C(=O)O,inactive,–
COc1cccc(Cn2c(=O)c(-c3cccs3)nc3cnc(N(C)C)nc32)c1,inactive,–
Cc1ccc(S(=O)(=O)N2CCOCC2)cc1NC(=O)COC(=O)CCC(=O)c1cccs1,14.1 µM (active),–
COc1ccc(C(=O)NC(C)c2cc(OC)c(OC)cc2Br)cc1 (stereo unspecified),12.6 µM (active),–
Cn1c(=O)c(-c2cc(F)cc(F)c2)nc2cncnc21,inactive,–
COc1ccc(CCNC[C@H](O)c2ccc(O)cc2)cc1OC,inactive,–
COc1cc(C(=O)Nc2cc(C(F)(F)F)ccc2Cl)cc(OC)c1OC,8.91 µM (active),–
CC(NC(=O)c1ccc(Cn2cc([N+](=O)[O-])cn2)o1)c1ccccc1 (stereo unspecified),6.31 µM (active),–
CO[C@@H]1COC(=O)[C@H](C)NC(=O)[C@@H](C)COC(=O)CCC[C@H]1C,–,10.9% [at 11.4 µM] (inactive)
Cn1c(-c2ccc3c(c2)OCO3)cc(=O)c2ccccc21,inactive,–
Brc1cc2c(cc1/C=N/Nc1nc(N3CCCC3)nc(N3CCOCC3)n1)OCO2,7.08 µM (active),–
CCCOc1ccc(OCCNC2CCCC2)cc1,inactive,–
O=c1c(-c2ccc(Cl)cc2)nc2cnc(N3CCOCC3)nc2n1C1CC1,inactive,–
CCCCn1nnnc1SCC(=O)N1CCCC1,inactive,–
Cc1ccc(NS(=O)(=O)c2cc(C(=O)NCc3ccccn3)ccc2Cl)cc1,17.8 µM (active),–
CCOC(=O)C1=C(O)/C(=C\c2ccc(OC)c(OC)c2)N=C1C,inactive,–
Cc1ccc(Nc2ccc(-n3ccnc3)nn2)cc1C,0.0794 µM (active),–
Cc1ccc(-c2n[nH]c(=S)n2/N=C/c2cccn2C)cc1,12.6 µM (active),–
COc1ccc(C(=O)Nc2scc(-c3ccc(Cl)cc3Cl)c2C(N)=O)cc1,0.631 µM (active),–
CCCOc1ccc(C(=O)OCCN(CC)CC)cc1N,–,16.1% [at 25.6 µM] (inactive)
CC(=O)COc1ccc2c(C)c(C)c(=O)oc2c1,22.4 µM (active),–
